DAX1 inh-1 = DAX1 (NR0B1) inhibitors, primary screen, cell-based, HEK293, Gal4-DAX1, luciferase luminescence; AID 504766, 2011; HEK293 Gal4-DAX1 luciferase reporter; inhibition, % at 6.75 µM; 340,000 compounds, 0.99% hits;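 active = inhibition above the mean over all tested compounds plus 3 SD, cut at about 4.2% in these data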;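 also: 0% = DAX1-transfected cells with DMSO and 100% = empty-vector control cells with DMSO; inhibition shows as a rise in luminescence from relieved DAX1 repression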
AHR activator = AHR activators, primary screen, cell-based, luminescence, luciferase reporter, human; Aryl hydrocarbon receptor (Homo sapiens), P35869; AHR-responsive luciferase reporter cells; activation, % at 5 µM; 320,000 compounds, 2.5% hits; in the data active = activation above about 47%;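 also: 0% = vehicle wells and 100% = reference agonist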
DAX1 inh-2 = DAX1 (NR0B1) inhibitors on StAR promoter, primary screen, cell-based, luminescence, SF-1 (NR5A1), full-length DAX-1. HEK293T StAR-luciferase reporter, SF-1/DAX-1 repression relief. 370,000 compounds, 1.1% hits. inhibition, % at 6.8 µM;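 active = inhibition above the mean over all tested compounds plus 3 SD, cut at about 3.6% in these data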;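 also: 0% = DAX-1 cells with DMSO and 100% = cells lacking DAX-1 with DMSO; higher inhibition means more luminescence from relief of DAX-1 repression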
hgDAF12 agonist = H. glycines DAF-12 receptor agonists, primary screen, cell-based, luminescence, HEK293, GAL4 fusion, UAS-luciferase; HEK293 GAL4-hgDAF12 UAS-luciferase reporter, agonist luminescence; normalized to butyrate control; 370,000 compounds, 1.8% hits; activation, % at 6.8 µM;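 active = activation above a cutoff set at the mean of all screened compounds plus 3 SD, cut at about 10% in these data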;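 also: 0% = DMSO wells and 100% = sodium butyrate wells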
hcDAF12 agonist = H. contortus DAF-12 nuclear receptor activators, primary screen, cell-based, luminescence, HEK293, lit1-tk-luc reporter; 370,000 compounds, 1.4% hits; activation, % at 6.8 µM; HEK293 hcDAF-12 lit1-tk-luc reporter; 0% DMSO, 100% Δ7-dafachronic acid; AID 652067, 2013;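 active = activation above the mean of all tested compounds plus 3 SD, cut at about 5.5% in these data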;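 also: 100% = response to 3 µM Δ7-dafachronic acid high control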
ssDAF12 agonist = S. stercoralis DAF-12 nuclear receptor activators, primary screen, cell-based, luminescence, HEK293, GRIP1 co-expression, lit1-tk-luc; 370,000 compounds, 1% hits; AID 652126, 2013; activation, % at 6.8 µM; HEK293 ssDAF-12/GRIP1 lit1-tk-luc reporter; % of 3 µM dafachronic acid response;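 active = activation above the mean over all tested compounds plus 3 SD, cut at about 0.9% in these data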;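 also: 0% = DMSO-only wells and 100% = 3 µM delta7-dafachronic acid wells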
Numbers without * were called inactive; / = no result shown. An excerpt weighted towards active compounds, which were near 5.7% of everything screened.

SMILES	DAX1 inh-1	AHR activator	DAX1 inh-2	hgDAF12 agonist	hcDAF12 agonist	ssDAF12 agonist
O=C(O)c1ccccc1C(=O)c1ccc(Sc2ccc(Cl)cc2)c([N+](=O)[O-])c1	8.1*	-2	0	0	1	-1
O=C(Nc1ccccn1)c1ccccc1	2	/	3.9*	8	1	-1
COC(C(=O)NNC(=O)Cc1ccc(Cl)cc1)c1ccccc1 (centres undefined)	4.3*	-1	0	-1	-1	-1
CC(=O)C1=C(O)C(=O)N(c2nccs2)C1c1ccc(F)cc1 (centres undefined)	1	-3	0	-3	0	-1
CCN(CC)c1ccc(NC(=S)NCC2CCCO2)cc1 (centres undefined)	0	30	4.4*	8	2	-1
COc1cc(OC)c(OC)cc1/C=N/Nc1nc2ccccc2[nH]1	-2	54*	-1	-4	-3	-1
OCCC1CN(Cc2cnc(-c3ccc(Cl)cc3)nc2)CCN1C1CCCC1 (centres undefined)	-1	-1	-2	-6	-2	-2
CCN(CC)c1ccc(C=C2C(=O)OC(C)(C(C)(C)C)OC2=O)cc1 (centres undefined)	4.9*	0	-1	0	1	-1
COC(=O)[C@]12C[C@H](CC(=O)NCC3CCCCC3)C(=O)N(Cc3ccccc3)C1=C[C@H](C(C)C)O[C@@H]2C1CC1	/	/	0	0	-1	-1
Cc1c(C(=O)Nc2ccccc2F)sc2nc3n(c(=O)c12)CCC3	1	0	1	11*	3	0
CCOc1ccc(CNC(=O)CCS(=O)(=O)Cc2ccccc2C)cc1OC	0	0	0	-3	-1	-2
CCOc1ccccc1NC(=O)c1cc(-c2cc(OC)c(OC)c(OC)c2)nc2ccccc12	-2	13	-1	-3	-4	-2
Fc1ccc(-c2ccc3c(n2)CCCN3Cc2ccccn2)cc1	/	/	3.8*	7	2	-1
O=C(NCC(=O)N1CCCC(C(F)(F)F)C1)c1ccc(Br)o1 (centres undefined)	0	0	1	-1	-2	-1
Cc1cccc(-n2cc[nH]c2=S)c1	1	-2	0	0	0	-1
O=[N+]([O-])c1ccc(CSc2nc3ccccc3o2)cc1	1	0	3.6*	12*	4	1
COc1ccc(-c2oc3ccc(N4CCOCC4)cc3c2C#CC2(O)CCCCC2)cc1	1	69*	0	1	1	0
OCCCc1nc2n(n1)C(c1cccs1)C=C(c1ccc(Br)cc1)N2 (centres undefined)	/	-12	/	/	/	/
CCOC(=O)c1c(C)n(C)c2ccc(OC)c([N+](=O)[O-])c12	0	55*	0	2	-4	-2
CCc1nnc(SCC(=O)Nc2ccc(C(C)=O)cc2)nc1CC	0	19	-1	3	-1	-1
Cc1ccc(NC(=O)N2CCCC2)cc1Cl	0	-1	1	0	-1	0
COc1ccc2[nH]c(-c3cccc(F)c3)cc(=O)c2c1	3	58*	0	-1	3	0
Cc1ccc(S(=O)(=O)N2[C@@H](c3ccc(Cl)cc3)C(C(=O)O)=CC[C@H]2c2cccc(C)c2)cc1	0	3	0	2	-1	-1
CN1CCN(C(=S)c2ccc([N+](=O)[O-])cc2)CC1	0	0	0	3	-2	-1
CCCCOc1ccc(C(=O)NCC(=O)N2CCN(C(=O)c3ccco3)CC2)cc1	-1	-1	2	1	-2	-1
SMILES	DAX1 inh-1	AHR activator	DAX1 inh-2	hgDAF12 agonist	hcDAF12 agonist	ssDAF12 agonist
Cc1cc(C)c(NC(=O)CS(=O)CC(=O)NCC2CCCO2)c(C)c1 (centres undefined)	-1	18	2	1	4	0
CC(C)CNC(=S)N(Cc1ccco1)Cc1cc2cc3c(cc2[nH]c1=O)OCCO3	-1	54*	0	0	-1	-2
O=C(NCC1CC1)c1ccc2c3n(nc2c1)-c1ccc(Cl)cc1CO3	0	-12	1	12*	2	-1
CCOc1ccc(C(=O)NC2=NCCS2)cc1	/	43	3	10	5	0
COc1ccc(/C(N)=N/OC(=O)c2ccc3c(c2)OCO3)cc1	1	2	0	6	6.0*	-1
CC(C)(C)c1cc(C(=O)NCCCn2ccnc2)cc(C(C)(C)C)c1	1	9	0	-2	-1	-1
CCOc1ccc(C(=O)Nc2nnc(C(C)C)s2)cc1OCC	0	59*	0	-1	-1	-1
COc1cccc([C@@H]2Oc3ccc(OC)cc3C(=O)[C@H]2OC(=O)Nc2cc(OC)c(OC)c(OC)c2)c1	/	10	/	/	/	/
COc1cc2c(cc1NC(=O)CSc1ccc(Cl)cc1)oc1ccccc12	0	7	-1	-1	2	-1
CCN(CC)S(=O)(=O)c1ccc(N2CC(C(=O)NCCC3=CCCCC3)CC2=O)cc1 (centres undefined)	0	1	-2	-1	-3	-2
c1cnc2c(C3NCCc4c3[nH]c3ccccc43)cccc2c1 (centres undefined)	5.0*	19	/	/	/	/
O=C(Cc1ccccc1[N+](=O)[O-])NCc1ccc(Cl)cc1	1	13	1	4	3	1.2*
O=C(COC(=O)CCc1ccccc1)Nc1ccc(F)cc1Cl	0	-2	0	-1	3	-1
COc1ccc(-c2cc(C(=O)N/N=C/c3ccc(OC)c(COCC(F)(F)C(F)F)c3)c3ccccc3n2)c(OC)c1	1	22	0	1	-1	-1
CN(C1CCCC1)C1CCN(C(=O)CNC(=O)/C=C/c2cccc(C(F)(F)F)c2)CC1	1	2	1	-2	-1	-1
CCOC(=S)SCc1cn2cccc(C)c2n1	5.0*	13	1	5	2	-1
